# From PubChem BioAssay (NCATS)
# Results filed as inconclusive are left out. Entries that show only a call come without a potency. The source made the active and inactive calls. Unless noted, calls come from the whole dose curve; as a rule, active = well fitted curve in the direction sought with a large enough effect; inconclusive = small, poorly fitted or top-dose-only effect, or another doubt; inactive = no such curve, though single readings can be large; an effect the other way counts as inactive or inconclusive.
# Legend:
# [1] = target: Calcium and integrin-binding protein 1 (Homo sapiens) (UniProt Q99828); assay: Primary qHTS for Identification of Calcium Integrin Binding Protein 1 (CIB1) Competitor (AID 1508620);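 note: GST tagged CIB1 binding a fluorescein labelled alphaIIb integrin peptide tracer; top concentration of the series differs between compounds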
# Chain of Calcium and integrin-binding protein 1 (Homo sapiens) (Q99828 whole entry, looked up): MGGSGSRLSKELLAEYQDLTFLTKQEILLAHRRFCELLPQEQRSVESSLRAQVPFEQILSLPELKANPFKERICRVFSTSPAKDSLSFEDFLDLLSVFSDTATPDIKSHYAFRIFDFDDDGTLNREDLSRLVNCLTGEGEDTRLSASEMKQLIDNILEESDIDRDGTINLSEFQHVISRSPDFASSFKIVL
# How it was run: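 Fluorescence polarization competition: CIB1-GST (1 uM final) preincubated with compound 15 min at room temperature, then FITC-labeled alphaIIb peptide (100 nM final) added for another 15 min. Polarization read at Ex 480/Em 540.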
# [2] = target: Cytochrome P450 1A2 (Homo sapiens) (UniProt P05177); assay: p450-cyp1a2 (AID 410; calls by dose curve; note: potency is the fitted concentration of half-maximal effect)
# Chain of Cytochrome P450 1A2 (Homo sapiens) (P05177 whole entry, looked up): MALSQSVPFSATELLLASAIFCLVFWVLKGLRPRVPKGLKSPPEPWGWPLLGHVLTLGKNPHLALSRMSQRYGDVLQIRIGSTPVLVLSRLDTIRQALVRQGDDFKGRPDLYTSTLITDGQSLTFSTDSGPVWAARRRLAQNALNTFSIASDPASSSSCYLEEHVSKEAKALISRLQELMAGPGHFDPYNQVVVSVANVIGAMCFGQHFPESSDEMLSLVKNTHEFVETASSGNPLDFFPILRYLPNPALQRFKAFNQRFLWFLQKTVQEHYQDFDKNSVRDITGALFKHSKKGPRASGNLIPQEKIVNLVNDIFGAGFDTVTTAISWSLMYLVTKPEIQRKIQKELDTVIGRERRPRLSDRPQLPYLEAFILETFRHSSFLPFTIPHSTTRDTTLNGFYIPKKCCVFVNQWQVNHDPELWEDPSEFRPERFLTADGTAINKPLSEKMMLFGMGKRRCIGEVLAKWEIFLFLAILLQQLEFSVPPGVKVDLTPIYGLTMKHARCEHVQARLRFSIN
# How it was run: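 20nM CYP1A2 with 100uM Luciferin-ME (at Km) in 100mM KPO4; compound preincubated 10 min, NADPH regeneration added, 60 min at room temperature. Luciferin quantified by luminescence after detection reagent; normalized to 57 uM furafylline.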
# [3] = NFAT Signaling Pathway (AID 444; active = well fitted curve in either direction with a large enough effect, not every such curve was filed as active;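 note: carbachol stimulus at about its EC50 of 1 µM final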); conditions: Jurkat NFAT-bla M1, carbachol, beta-lactamase ratio, 5 h; at 7.69 µM (top of the series) unless noted
# How it was run: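 Jurkat cells carrying an NFAT-driven β-lactamase reporter and co-transfected muscarinic M1 receptor were treated with compound plus carbachol (1 uM final, an EC50 level) for 5 h at 37 °C. CCF4 loading followed for 1 h at RT; 460/530 nm ratio gave %activity.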
# [4] = target: Glucocorticoid receptor (Homo sapiens) (UniProt P04150); assay: GR-GFP Redistribution (AID 450;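 active = compounds whose dose series gives a full or clear partial fitted curve of increased nuclear translocation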; note: potency is the fitted concentration of half-maximal effect); conditions: U2OS GR-GFP nuclear translocation, laser cytometry, 2 h
# Chain of Glucocorticoid receptor (Homo sapiens) (P04150 whole entry, looked up, the tested form may be a part): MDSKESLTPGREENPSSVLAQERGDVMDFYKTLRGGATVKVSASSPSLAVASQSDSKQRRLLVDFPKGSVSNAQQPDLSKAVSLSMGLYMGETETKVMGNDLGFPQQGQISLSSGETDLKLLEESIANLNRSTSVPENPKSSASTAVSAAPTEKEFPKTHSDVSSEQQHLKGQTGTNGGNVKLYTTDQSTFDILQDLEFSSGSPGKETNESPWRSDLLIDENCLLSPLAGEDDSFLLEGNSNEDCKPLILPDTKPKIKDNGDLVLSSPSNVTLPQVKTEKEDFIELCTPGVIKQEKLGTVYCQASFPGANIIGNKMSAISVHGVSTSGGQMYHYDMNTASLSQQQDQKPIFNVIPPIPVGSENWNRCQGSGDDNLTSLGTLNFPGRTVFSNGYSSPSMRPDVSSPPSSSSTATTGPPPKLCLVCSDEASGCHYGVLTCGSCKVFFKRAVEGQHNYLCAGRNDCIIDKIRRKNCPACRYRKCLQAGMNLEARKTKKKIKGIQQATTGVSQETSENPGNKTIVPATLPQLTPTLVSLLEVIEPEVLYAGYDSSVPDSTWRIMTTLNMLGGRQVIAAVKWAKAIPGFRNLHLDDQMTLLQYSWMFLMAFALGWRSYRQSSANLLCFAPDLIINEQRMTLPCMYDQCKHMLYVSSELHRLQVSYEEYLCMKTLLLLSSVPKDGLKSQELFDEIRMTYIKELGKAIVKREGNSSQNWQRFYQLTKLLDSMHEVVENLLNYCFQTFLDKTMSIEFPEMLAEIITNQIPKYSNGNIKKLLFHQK
# [5] = target: Glucocorticoid receptor (Homo sapiens) (UniProt P04150); assay: GR-EFC Redistribution (AID 451; calls by dose curve; note: potency is the fitted concentration of half-maximal effect); conditions: CHO-K1 GR-EFC translocation, beta-gal luminescence, 2 h
# How it was run: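 CHO-K1 cells stably expressing nuclear-localized β-gal enzyme acceptor and GR fused C-terminally to the enzyme donor fragment; ligand-driven nuclear translocation restores β-gal by complementation. Compounds titrated up to 46 uM final, 2 h at 37 °C; luminescence read.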
# [6] = target: Mitogen-activated protein kinase 10 (Mus musculus) (UniProt Q61831); assay: JNK3 AlphaScreen Assay (AID 530; active = well fitted curve in either direction with a large enough effect, not every such curve was filed as active;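 note: kinase came from lysate of stimulated human HepG2 cells; signal reports phosphorylation of biotinylated GST-cJun 1-79 at Ser73 with 10 µM ATP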)
# How it was run: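 Inhibitors reduce antibody binding to phosphorylated biotin-cJun, lowering AlphaScreen luminescence. Lysates from HepG2 cells pre-activated by IL-1beta plus TNF-alpha supplied JNK3; compounds were titrated.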
# [7] = target: Cytochrome P450 3A4 (Homo sapiens) (UniProt P08684); assay: qHTS Assay for Inhibitors and Substrates of Cytochrome P450 3A4 (AID 884); note: potency is the fitted concentration of half-maximal effect; nearly all actives have a fitted effect of over 50% in size
# Chain of Cytochrome P450 3A4 (Homo sapiens) (P08684 whole entry, looked up): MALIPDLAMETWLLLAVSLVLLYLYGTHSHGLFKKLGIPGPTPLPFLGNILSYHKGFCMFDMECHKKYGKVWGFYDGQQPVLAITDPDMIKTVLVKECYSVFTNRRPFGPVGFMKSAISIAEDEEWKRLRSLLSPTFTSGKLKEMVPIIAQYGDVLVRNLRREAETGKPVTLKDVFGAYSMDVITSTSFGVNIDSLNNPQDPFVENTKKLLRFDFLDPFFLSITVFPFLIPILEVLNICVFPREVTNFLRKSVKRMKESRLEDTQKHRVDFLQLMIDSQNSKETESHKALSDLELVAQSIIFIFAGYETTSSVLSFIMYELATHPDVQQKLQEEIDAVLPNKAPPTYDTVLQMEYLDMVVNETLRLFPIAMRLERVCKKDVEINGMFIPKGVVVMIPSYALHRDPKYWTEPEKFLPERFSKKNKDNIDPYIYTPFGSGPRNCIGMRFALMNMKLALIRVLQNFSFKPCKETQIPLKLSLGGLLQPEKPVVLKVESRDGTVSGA
# How it was run: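 20 nM human CYP3A4 with 25 uM Luciferin-PPXE (at KM) in 200 mM KPO4, preincubated 10 min with compound; NADPH regeneration started a 60 min RT reaction. Luciferin detected by luminescence, normalized to 57 uM ketoconazole as full inhibition.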
# [8] = target: Cytochrome P450 3A4 (Homo sapiens) (UniProt P08684); assay: qHTS Assay for Activators of Cytochrome P450 3A4 (AID 885); note: nearly all actives have a fitted effect of over 65% in size
# How it was run: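 20nM CYP3A4 + 25uM Luciferin-PPXE (=KM), 200mM KPO4; cpd 10 min RT; NADPH regen, 60 min RT; stop w/ detection buffer, 20 min; luminescence. Normalized to 57 uM ketoconazole.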
# [9] = Confirmation and Secondary Assay for Modulators of Hemoglobin Beta Chain Splicing at IVS2 654 locus (AID 910);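 note: per-well total GFP intensity by laser scanning cytometry after 2-day treatment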
# How it was run: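 HeLa cells stably carrying EGFP interrupted by mutant beta-globin IVS2-654 intron (CMV-driven) were treated with compound for 2 days at 37C; corrected splicing was scored as total peak GFP intensity per well (488 nm excitation, 500-520 nm emission).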
# [10] = Confirmation and Secondary Assay for Modulators of Hemoglobin Beta Chain Splicing at IVS2 705 locus (AID 930);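 note: HeLa cells stably expressing the EGFP-705 splicing reporter; GFP fluorescence per well restored by corrected splicing of the IVS2-705 intron in EGFP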
# How it was run: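 Fluorescence gain (488 nm laser, 500-520 nm PMT) reflects restored correct splicing of a mutant IVS2-705 intron inside EGFP in stably transfected HeLa cells after 2-day compound treatment.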
# [11] = qHTS Assay for Lipid Storage Modulators (AID 1519; calls by dose curve); conditions: Drosophila S3 cells, BODIPY lipid droplet/cell ratio, laser cytometry, cells loaded with oleic acid; for activity change, negative = inhibition: at 57.5 µM (top of the series)
# How it was run: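 Cells seeded at 5,000 per well were treated with compounds over a concentration series and loaded with oleic acid (400 uM, as added). Lipid droplet fluorescence (488 nm excitation, 500-530 nm channel) was read by laser-scanning cytometry and normalized to 20 uM Triacsin C.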
# [12] = Primary qHTS for small molecule stabilizers of the endoplasmic reticulum resident proteome: Secreted ER Calcium Modulated Protein (SERCaMP) assay (AID 1508630)
# How it was run: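 GLuc-SERCaMP-expressing SH-SY5Y cells, pretreated 16 h with compound, are challenged with thapsigargin to empty ER calcium stores; after 4 h, coelenterazine is added directly to the medium and luminescence is imaged.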
# [13] = target: Lysosomal acid glucosylceramidase (Homo sapiens) (UniProt P04062); assay: Glucocerebrosidase-p2 (AID 348; in the data active = potency below about 10 µM; note: potency is the fitted concentration of half-maximal effect); conditions: purified GBA, blue fluorogenic substrate, 40 min
# How it was run: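 Compounds titrated from 0.6 nM upwards against 0.2 nM enzyme in pH 5.9 citric acid/KH2PO4, taurocholate, tween-20; blue fluorogenic substrate 80 uM, 40 min room temperature, stopped and read Ex 365/Em 440 for AC50.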
# [14] = AP1 Signaling Pathway (AID 357; active = well fitted curve in either direction with a large enough effect, not every such curve was filed as active); conditions: ME-180 AP-1-bla reporter, EGF-induced, beta-lactamase ratio, 5 h; at 7.69 µM (top of the series) unless noted
# How it was run: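 In this screen, ME-180 cells in Opti-MEM with 0.5% dialyzed FBS received EC50 EGF and compound titrations for 5 h. AP-1 reporter beta-lactamase was detected via CCF4 ratio, giving AC50 for positive and negative modulators.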
# [15] = Stat Signaling Pathway (AID 446; active = well fitted curve in either direction with a large enough effect, not every such curve was filed as active;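 note: ME-180 cervical cancer cells given 40 pM IL-6 alongside compound; SIE-controlled beta-lactamase reporter measured as 460/530 nm FRET emission ratio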); conditions: ME-180 SIE beta-lactamase reporter, IL-6 stimulated, 5 h; at 7.69 µM (top of the series) unless noted
# How it was run: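 ME-180 SIE-bla cells; overnight plating; cpd + IL-6 40 pM, 5 h, 37 C; LiveBLAzer 2.5 h RT; 460/530 nm emission ratio. Normalized to 300 pM IL-6 and 125 nM JAK inhibitor controls.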
# [16] = target: Cytochrome P450 2D6 (Homo sapiens) (UniProt P10635); assay: qHTS Assay for Inhibitors and Substrates of Cytochrome P450 2D6 (AID 891); note: potency is the fitted concentration of half-maximal effect; nearly all actives have a fitted effect of over 60% in size
# How it was run: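 Human CYP2D6 (5 nM) with 30 uM Luciferin-ME EGE (at Km) in 100 mM KPO4, compound preincubated 10 min, then NADPH regeneration system for 60 min at room temperature. Luciferin read by luminescence; normalized to 1.43 uM quinidine.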
# [17] = target: Cytochrome P450 2C19 (Homo sapiens) (UniProt P33261); assay: qHTS Assay for Inhibitors and Substrates of Cytochrome P450 2C19 (AID 899); note: potency is the fitted concentration of half-maximal effect; nearly all actives have a fitted effect of over 60% in size
# Chain of Cytochrome P450 2C19 (Homo sapiens) (P33261 whole entry, looked up): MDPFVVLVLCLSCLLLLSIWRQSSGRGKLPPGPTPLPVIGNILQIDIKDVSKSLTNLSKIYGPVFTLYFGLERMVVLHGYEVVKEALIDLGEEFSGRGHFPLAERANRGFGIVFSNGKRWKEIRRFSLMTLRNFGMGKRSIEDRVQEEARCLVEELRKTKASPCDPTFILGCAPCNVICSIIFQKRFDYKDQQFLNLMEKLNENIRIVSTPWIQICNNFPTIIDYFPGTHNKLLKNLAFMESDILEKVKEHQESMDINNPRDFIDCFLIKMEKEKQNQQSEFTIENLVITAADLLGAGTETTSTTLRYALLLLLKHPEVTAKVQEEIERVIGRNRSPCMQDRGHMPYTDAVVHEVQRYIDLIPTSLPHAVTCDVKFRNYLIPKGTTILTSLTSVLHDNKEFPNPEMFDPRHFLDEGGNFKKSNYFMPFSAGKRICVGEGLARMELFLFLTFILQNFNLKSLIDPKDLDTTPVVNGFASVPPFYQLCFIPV
# How it was run: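 In 50mM KPO4, the reaction held 5nM enzyme and KM-level (10uM) Luciferin-H EGE; it ran 60 min at 37C after NADPH regeneration and a 10 min compound preincubation. Luminescence values were scaled to 57uM ketoconazole as complete inhibition.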
# [18] = target: Dual specificity protein kinase CLK4 (Homo sapiens) (UniProt Q9HAZ1); assay: qHTS Assay for Inhibitors of CDC-like Kinase 4 (Kinase-Glo Assay) (AID 1770); note: potency is the fitted concentration of half-maximal effect; nearly all actives have a fitted effect of over 65% in size
# Chain of Dual specificity protein kinase CLK4 (Homo sapiens) (Q9HAZ1 whole entry, looked up): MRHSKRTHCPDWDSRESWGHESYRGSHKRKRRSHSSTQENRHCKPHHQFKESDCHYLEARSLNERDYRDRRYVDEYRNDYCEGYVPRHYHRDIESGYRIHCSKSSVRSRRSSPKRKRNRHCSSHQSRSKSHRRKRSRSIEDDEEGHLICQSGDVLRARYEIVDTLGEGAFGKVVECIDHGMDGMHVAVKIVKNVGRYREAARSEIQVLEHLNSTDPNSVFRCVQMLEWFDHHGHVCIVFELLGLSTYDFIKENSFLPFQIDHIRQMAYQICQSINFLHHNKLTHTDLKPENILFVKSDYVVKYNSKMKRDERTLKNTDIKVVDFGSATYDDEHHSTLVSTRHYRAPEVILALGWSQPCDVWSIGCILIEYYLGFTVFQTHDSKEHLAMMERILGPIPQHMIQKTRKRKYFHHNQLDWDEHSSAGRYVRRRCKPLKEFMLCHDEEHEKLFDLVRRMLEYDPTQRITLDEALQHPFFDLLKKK
# How it was run: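 Substrate mix (RS peptide 100 uM, ATP 1 uM) dispensed, compound pinned in, then Clk4 added to 25 nM final. Incubated 4.5 h at RT; Kinase-Glo reagent added, luminescence read after 5 min.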
# [19] = target: Dual specificity protein kinase CLK4 (Homo sapiens) (UniProt Q9HAZ1); assay: qHTS Assay for Inhibitors of CDC-like Kinase 4 (ADP-Glo Assay) (AID 1771); note: potency is the fitted concentration of half-maximal effect; nearly all actives have a fitted effect of over 70% in size
# How it was run: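 25 nM Clk4 with 100 uM RS repeat peptide and 1 uM ATP (final) in buffer with 2 mM MgCl2, 0.5 mM EGTA, 2.5 mM DTT, 0.01% Triton X-100; 1 h at room temperature; ADP-Glo luminescence for ADP formed.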
# [20] = target: Dual specificity protein kinase CLK4 (Homo sapiens) (UniProt Q9HAZ1); assay: qHTS Assay for Inhibitors of CDC-like Kinase 4 (ADP-FP Assay) (AID 1795); note: potency is the fitted concentration of half-maximal effect; nearly all actives have a fitted effect of over 60% in size
# How it was run: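 Clk4 6.25 nM; RS peptide 100 uM; ATP 1 uM; 25 mM Tris pH 7.5, 10 mM MgCl2; 1 h reaction. ADP detected via antibody/orange tracer FP displacement; TG003 positive control.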
# [21] = target: Ubiquitin carboxyl-terminal hydrolase 1 (Homo sapiens) (UniProt O94782); assay: Inhibitors of USP1/UAF1: Pilot qHTS (AID 504865);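 note: rhodamine fluorescence freed from ubiquitin-rhodamine substrate followed over time; top concentration of the series differs between compounds; nearly all actives have a fitted effect of over 35% in size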
# Chain of Ubiquitin carboxyl-terminal hydrolase 1 (Homo sapiens) (O94782 whole entry, looked up): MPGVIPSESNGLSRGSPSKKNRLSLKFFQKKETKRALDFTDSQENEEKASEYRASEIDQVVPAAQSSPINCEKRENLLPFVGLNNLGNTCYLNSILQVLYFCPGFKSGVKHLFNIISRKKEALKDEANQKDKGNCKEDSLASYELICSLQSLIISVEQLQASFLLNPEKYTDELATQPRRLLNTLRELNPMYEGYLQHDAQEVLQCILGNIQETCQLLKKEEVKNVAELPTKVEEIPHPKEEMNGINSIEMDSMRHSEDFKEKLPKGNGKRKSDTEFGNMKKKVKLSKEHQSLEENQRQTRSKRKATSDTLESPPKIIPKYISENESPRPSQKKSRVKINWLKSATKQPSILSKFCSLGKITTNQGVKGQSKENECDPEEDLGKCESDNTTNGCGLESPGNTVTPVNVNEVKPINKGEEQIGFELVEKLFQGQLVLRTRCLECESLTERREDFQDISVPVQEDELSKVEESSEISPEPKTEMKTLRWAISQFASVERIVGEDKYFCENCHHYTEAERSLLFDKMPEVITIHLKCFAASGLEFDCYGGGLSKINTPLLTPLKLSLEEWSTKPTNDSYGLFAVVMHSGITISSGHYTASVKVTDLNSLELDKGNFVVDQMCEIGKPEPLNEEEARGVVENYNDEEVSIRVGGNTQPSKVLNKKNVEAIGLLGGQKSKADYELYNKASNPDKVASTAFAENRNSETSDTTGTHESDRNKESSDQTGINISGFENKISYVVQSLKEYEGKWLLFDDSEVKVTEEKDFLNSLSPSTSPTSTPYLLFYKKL
# How it was run: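 In 50mM HEPES pH 7.8 containing 0.5mM EDTA, 1mM TCEP, 0.1 mg/ml BSA and 0.01% Tween-20, 1nM USP1/UAF1 is exposed to compound for 15 min, then Ub-Rho (150nM final) is added and fluorescence is read over time.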
# [22] = target: Rap guanine nucleotide exchange factor 3 (Homo sapiens) (UniProt O95398); assay: Confirmatory qHTS for agonist of cAMP-regulated guanine nucleotide exchange factor 3 (EPAC1) (AID 1645881);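 note: EPAC1 catalysed release of BODIPY-GDP from Rap1B seen as fluorescence loss; nearly all actives have a fitted effect of over 75% in size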
# Chain of Rap guanine nucleotide exchange factor 3 (Homo sapiens) (O95398 whole entry, looked up): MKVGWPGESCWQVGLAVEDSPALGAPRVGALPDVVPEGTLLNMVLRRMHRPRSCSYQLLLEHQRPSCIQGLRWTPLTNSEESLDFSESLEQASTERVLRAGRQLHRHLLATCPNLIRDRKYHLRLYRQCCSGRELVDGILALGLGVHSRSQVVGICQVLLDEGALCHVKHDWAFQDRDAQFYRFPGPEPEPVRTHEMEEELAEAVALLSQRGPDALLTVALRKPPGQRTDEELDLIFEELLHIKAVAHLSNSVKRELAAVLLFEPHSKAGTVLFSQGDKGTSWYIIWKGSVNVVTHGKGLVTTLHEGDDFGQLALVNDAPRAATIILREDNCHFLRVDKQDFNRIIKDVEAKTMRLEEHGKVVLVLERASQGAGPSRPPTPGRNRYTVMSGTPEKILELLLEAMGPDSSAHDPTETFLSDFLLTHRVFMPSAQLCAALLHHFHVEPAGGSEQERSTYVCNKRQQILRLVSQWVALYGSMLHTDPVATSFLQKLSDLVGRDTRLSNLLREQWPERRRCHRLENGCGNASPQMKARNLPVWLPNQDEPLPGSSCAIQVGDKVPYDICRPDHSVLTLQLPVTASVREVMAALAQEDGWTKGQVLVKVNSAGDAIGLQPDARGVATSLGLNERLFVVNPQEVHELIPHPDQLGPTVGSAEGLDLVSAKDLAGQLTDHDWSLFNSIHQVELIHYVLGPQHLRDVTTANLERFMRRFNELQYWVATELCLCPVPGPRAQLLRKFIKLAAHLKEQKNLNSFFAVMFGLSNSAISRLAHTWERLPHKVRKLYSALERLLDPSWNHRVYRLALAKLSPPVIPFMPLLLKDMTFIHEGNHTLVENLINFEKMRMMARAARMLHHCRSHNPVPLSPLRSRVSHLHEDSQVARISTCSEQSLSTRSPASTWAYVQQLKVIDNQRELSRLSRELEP
# [23] = target: Rap guanine nucleotide exchange factor 4 (Homo sapiens) (UniProt Q8WZA2); assay: Confirmatory qHTS for agonist of cAMP-regulated guanine nucleotide exchange factor 4 (EPAC2) (AID 1645884);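 note: nucleotide exchange releases bodipy-GDP from Rap1 and this lowers its fluorescence; nearly all actives have a fitted effect of over 65% in size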
# [24] = Confirmatory qHTS for small molecule stabilizers of the endoplasmic reticulum resident proteome: Secreted ER Calcium Modulated Protein (SERCaMP) assay (AID 1508628); note: potency is the fitted concentration of half-maximal effect; nearly all actives have a fitted effect of over 40% in size
# How it was run: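 SH-SY5Y cells stably expressing GLuc-SERCaMP, treated 16 h with compound (primary 1.53, 7.67, 38.3 uM; confirmation 11 concentrations, up to 76.6 uM), then 100 nM thapsigargin for 4 h. Secreted Gaussia luciferase in medium read by coelenterazine luminescence.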
# [25] = NCATS anti-infectives library activity on HEK293 viability as a counter-qHTS vs the C. elegans viability qHTS (AID 1745854);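 note: HEK293 cells exposed to compounds for 24 hr before the viability read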
# How it was run: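 HEK293 cells (1,500/well) exposed 24 hr at 37C to 1:5 titrations, up to 41.7 uM final; counter-screen to a C. elegans viability qHTS. Viability by CellTiter-Glo luminescence after 10 min at room temperature; digitonin as control.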
# [26] = measured here: cell count channel max response
# [27] = measured here: lipid channel max response
structure (smiles),measurement,setting,value
Cc1ccc(OCCn2c(CCNC(=O)Cc3cc(F)ccc3F)nc3ccccc32)cc1,Potency,[1],inactive
O=S(=O)(Nc1cccc2cccnc12)c1ccc(Br)s1,Potency,[1],inactive
COc1cccc(-c2ccc3ncnc(NCc4cccs4)c3c2)c1,Potency,[2],0.501 µM (active)
same,"activity change, negative = inhibition",[3],23.9% (inactive)
same,Potency,[4],> 46 µM (inactive)
same,Potency,[5],> 46 µM (inactive)
same,outcome,[6],inactive
same,Potency,[7],7.94 µM (active)
same,Potency,[8],inactive
same,outcome,[9],inactive
same,outcome,[10],inactive
same,"activity change, negative = inhibition",[11],-9.22% (inactive)
same,max response,[11]; [26],-18.2%
same,max response,[11]; [27],-23.5%
same,Potency,[1],inactive
same,Potency,[12],inactive
Cc1ccc(OC2=NS(=O)(=O)c3ccccc32)cc1,Potency,[1],inactive
CC(=O)Nc1sc2c(c1-c1ccco1)CCNC2,Potency,[1],inactive
C[C@@H](O)c1ccc(-c2ccc3ncnc(NCc4cccs4)c3c2)o1,Potency,[1],inactive
Nc1ccc(S(=O)(=O)N2CCN(S(=O)(=O)c3c(F)cccc3F)CC2)cc1,Potency,[1],inactive
COc1ccc(C(=O)O)cc1COc1ccc(NC(C)=O)cc1,Potency,[1],inactive
CC(C)Oc1ccc(C(=O)Nc2ccc(-c3nc4ccccc4[nH]3)cc2)cc1,Potency,[1],inactive
CN(Cc1ccco1)c1ncnc2ccc(-c3ccccc3Cl)cc12,Potency,[13],> 11.4 µM (inactive)
same,"activity change, negative = inhibition",[14],-12% (inactive)
same,Potency,[2],2 µM (active)
same,"activity change, negative = inhibition",[3],-13.6% (inactive)
same,"activity, negative = inhibition",[15],11.7% (inactive)
same,Potency,[4],> 46 µM (inactive)
same,Potency,[5],> 46 µM (inactive)
same,outcome,[6],inactive
same,Potency,[8],inactive
same,Potency,[16],7.94 µM (active)
same,Potency,[17],3.16 µM (active)
same,Potency,[18],14.1 µM (active)
same,Potency,[19],14.1 µM (active)
same,Potency,[20],4.47 µM (active)
same,Potency,[21],inactive
same,Potency,[1],inactive
same,Potency,[12],inactive
same,outcome,[22],inactive
same,outcome,[23],inactive
Cc1cnc(NC(=O)c2cc(S(=O)(=O)N(C)C)ccc2N2CCCC2)s1,Potency,[1],inactive
same,Potency,[24],8.91 µM (active)
same,Potency,[25],inactive
Cc1cc(NS(=O)(=O)c2ccc3c(c2)CCC(=O)N3)ccc1Cl,Potency,[1],inactive
COC(=O)c1nc(Nc2cc(F)cc(F)c2)nc(NC2CCCC2)n1,Potency,[1],inactive
O=C(NCCc1nc2ccccc2n1CCO)C1CCCCC1,Potency,[1],inactive
Cc1cc2c(s1)c1cnn(Cc3cc(F)c(F)c(F)c3)c(=O)c1n2C,Potency,[1],inactive
Cc1ccccc1C(=O)N1CCc2cc(-c3cccc(NC(=O)Cc4ccc5c(c4)OCO5)c3)ccc21,Potency,[1],inactive
COc1ccc(OC)c(C2=Nn3c(nnc3-c3ccccc3C)SC2)c1,Potency,[1],inactive
Cc1nnc(-c2cnn(C)c2N)n1Cc1cncn1C,Potency,[1],inactive
Cc1cc2c(s1)c1cnn(Cc3ccc(Br)cc3)c(=O)c1n2C,Potency,[1],inactive
COc1cnccc1-c1nc(Nc2ccc(F)c(F)c2)c2ccccc2n1,Potency,[1],inactive
N#Cc1ccccc1S(=O)(=O)N1CCN(S(=O)(=O)c2ccc3c(c2)OCCO3)CC1,Potency,[1],inactive
O=C1CCc2cc(S(=O)(=O)Nc3cccc(Oc4ccccc4)c3)ccc2N1,Potency,[1],inactive
O=C1CCc2cc(S(=O)(=O)Nc3ccc4ccccc4c3)ccc2N1,Potency,[1],inactive
COc1ccc(C2Nc3ccccc3C(=O)N2Cc2ccccn2)cc1COc1ccc(NC(C)=O)cc1 (configuration not stated),Potency,[1],inactive
Cc1cccc(CNc2ncnc3ccc(-c4ccoc4)cc23)c1,"activity change, negative = inhibition",[14],-19.9% (inactive)
same,Potency,[2],3.98 µM (active)
same,"activity change, negative = inhibition",[3],-14.2% (inactive)
same,"activity, negative = inhibition",[15],-30% (inactive)
same,Potency,[4],> 46 µM (inactive)
same,Potency,[5],> 46 µM (inactive)
same,outcome,[6],inactive
same,Potency,[17],7.94 µM (active)
same,outcome,[9],inactive
same,"activity change, negative = inhibition",[11],-3% (inactive)
same,max response,[11]; [26],11.4%
same,max response,[11]; [27],6.71%
same,Potency,[21],inactive
same,Potency,[1],inactive
same,Potency,[12],inactive
